A short description of assay [1]: qHTS profiling of the MIPE4 collection as inhibitors of Plasmodium falciparum (3D7) proliferation (AID 743344). The note with it: P. falciparum 3D7 in erythrocytes, SYBR Green DNA fluorescence, 72 h; at 28.5 µM unless noted. In outline:
(§1)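 Parasite DNA was quantified by SYBR Green I fluorescence (ex 485, em 535 nm) after overnight lysis in saponin/Triton buffer at room temperature. Cultures at 0.3% parasitemia and 2.5% hematocrit were first exposed to compound for 72 h at 37 C; signals were normalised to artemisinin (0.29 uM) and vehicle wells.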
On the technique in general: Quantitative high-throughput screening tests each substance at several concentrations.

The nature of assay [2]: qHTS profiling of the MIPE4 collection as inhibitors of Plasmodium falciparum (DD2) proliferation (AID 743345). To be noted: P. falciparum Dd2 in erythrocytes, SYBR Green DNA, 72 h; at 28.5 µM unless noted. An outline of the steps:
as §1

Assay [3] can be described thus: qHTS profiling of the MIPE4 collection as inhibitors of Plasmodium falciparum (DD2) proliferation (Rep 2) (AID 743346). To be noted: P. falciparum Dd2 in erythrocytes, SYBR Green DNA, 72 h; at 28.5 µM unless noted. In outline:
as §1

A short description of assay [4]: qHTS profiling of the MIPE4 collection as inhibitors of Plasmodium falciparum (HB3) proliferation (AID 743347).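 Also: plate controls were DMSO vehicle wells for no effect and artemisinin wells for full effect.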 To be noted: P. falciparum HB3 in erythrocytes, SYBR Green DNA, 72 h; at 28.5 µM unless noted. In outline:
as §1

The nature of assay [5]: High-throughput drug toxicity screening in the BPDCN cell line Gen2.2 (AID 1224824).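 Also: cells exposed to compounds for 48 h before reading.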 To be noted: Gen2.2 BPDCN cells; at 45.8 µM (top of the series) unless noted. In outline: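 Readout is ATP luminescence from Gen2.2 cells after two days of drug exposure in serum-containing medium at 37 °C. Values express percent activity, with vehicle defining full signal and 9.2 uM bortezomib defining zero.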

Assay [6] is described as follows: High-throughput drug toxicity screening in the BPDCN cell line Cal-1 (AID 1224825). The note with it: Cal-1 BPDCN cell viability, qHTS; at 45.8 µM (top of the series) unless noted. In outline:
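CellTiter-Glo luminescence after 48 h compound exposure; percent activity scaled with DMSO as 100% and bortezomib (9.2 uM final) as 0%. Cal-1 cells seeded at 500/well in RPMI, 10% FBS, no phenol red.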

A short description of assay [7]: qHTS profiling for inhibitors of Plasmodium falciparum (3D7) proliferation (AID 743322).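 Also: infected erythrocytes exposed to compound for 72 h before lysis; 100% = DMSO vehicle wells and 0% = 0.29 µM artemisinin.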 To be noted: P. falciparum 3D7 proliferation; at 28.7 µM (top of the series). An outline of the steps: as §1
The nature of assay [8]: qHTS profiling for inhibitors of Plasmodium falciparum (DD2) proliferation (AID 743323). The note with it: lower = more inhibition; at 28.7 µM (top of the series). An outline of the steps: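 Parasite proliferation measured via DNA-dye fluorescence, as uninfected erythrocytes lack DNA. Cultures at 0.3% parasitemia and 2.5% hematocrit incubated 72 h with compound; signal scaled between vehicle and 0.29 uM artemisinin wells.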

Assay [9] is described as follows: qHTS profiling for inhibitors of Plasmodium falciparum (HB3) proliferation (AID 743324).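 Also: 100% = DMSO vehicle wells and 0% = artemisinin-treated control wells.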 To be noted: Plasmodium falciparum HB3 blood-stage proliferation; at 28.7 µM (top of the series). In outline:
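SYBR Green fluorescence (485 ex/535 em) of lysed cultures, incubated overnight at room temperature in the dark, quantifies parasite DNA. Infected erythrocytes at 0.3% parasitemia and 2.5% hematocrit were exposed 72 h; values normalized to DMSO and 0.29 uM artemisinin controls.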

Here are results for 13 compounds from PubChem BioAssay (NCATS).

Consider `COc1ccc(F)c(F)c1C(=O)c1cnc(NC2CCN(S(C)(=O)=O)CC2)nc1N`, for which, in assay [1], the parasite growth, % of DMSO control is 27.7%. The parasite growth remaining, % of DMSO control (lower = more inhibition) in [2] stood at 60.1%. Also, the parasite growth, % of control (lower = inhibition) in [3] was 26%. The growth, % of control in [4] was found to be 37.7%. Also, the cell viability, % of control (lower = more cytotoxic) in assay [5] worked out at 2.27%. In addition, the viability (% of control) in assay [6] stood at 2%.

With `O=C(c1cncc(Br)c1)N1CCC(N2CCCC2)CC1`, in [1], the parasite growth, % of DMSO control worked out at 102%. For the same compound, the parasite growth remaining, % of DMSO control (lower = more inhibition) in [2] is 105%. The same compound had a growth, % of control in [4] of 96.9%. Besides, the cell viability, % of control (lower = more cytotoxic) in [5] worked out at 144%. Besides, the viability (% of control) in assay [6] turned out to be 126%.

In assay [1], `Cc1cc(N2CCOCC2)cc2[nH]c(-c3c(NC[C@@H](O)c4cccc(Cl)c4)cc[nH]c3=O)nc12` had a parasite growth, % of DMSO control of 5.92%. Moreover, in [2], the parasite growth remaining, % of DMSO control (lower = more inhibition) came to 15.8%. The parasite growth, % of control (lower = inhibition) in assay [3] stood at 14%. The compound further displayed a growth, % of control in [4] of 3.57%. Moreover, the cell viability, % of control (lower = more cytotoxic) in [5] is 25%. In addition, the viability (% of control) in assay [6] stood at 3.1%.

For the compound `COc1cc(C(C)C)c2c(c1)S(=O)(=O)N(COc1cc(=O)n3cccc(OCCN4CCCCC4)c3n1)C2=O`, in assay [7], the remaining parasite growth % (stronger effect = lower value) came to 105%. In addition, in [8], the activity, percent of control is 94.1%. For the same compound, the remaining proliferation (% of control), lower = more inhibition in assay [9] was found to be 89.5%. Also, the parasite growth, % of DMSO control in assay [1] came to 101%. For the same compound, the parasite growth remaining, % of DMSO control (lower = more inhibition) in assay [2] was 95.7%. Besides, in assay [3], the parasite growth, % of control (lower = inhibition) amounted to 114%. In assay [4], this compound yielded a growth, % of control of 107%. Besides, the viability (% of control) in [6] is 10.9%.

`CN1c2cc(O)c(N=NC(N)=O)cc2CC1S(=O)(=O)O` (configuration not stated): the parasite growth, % of control (lower = inhibition) in assay [3] worked out at 19.7%. Moreover, the cell viability, % of control (lower = more cytotoxic) in assay [5] is 170%. Also, in assay [6], the viability (% of control) turned out to be 126%.

The compound `C1=CCOCc2cc(ccc2OCCN2CCCC2)Nc2nccc(n2)-c2cccc(c2)OCC1` gave a parasite growth, % of DMSO control in [1] of 5.07%. Further, the parasite growth remaining, % of DMSO control (lower = more inhibition) in assay [2] came to 5.48%. In addition, the growth, % of control in [4] was 5.8%. Further, the cell viability, % of control (lower = more cytotoxic) in assay [5] is 8.21%. In addition, the viability (% of control) in [6] was determined as 5.28%.

The compound `CCCCOc1c(C(=O)c2c(F)cc(C)cc2F)cnc2n[nH]cc12` gave a parasite growth, % of DMSO control in assay [1] of 71.2%. Besides, the parasite growth remaining, % of DMSO control (lower = more inhibition) in [2] came to 98.1%. The compound further gave a growth, % of control in assay [4] of 92.5%. In addition, the cell viability, % of control (lower = more cytotoxic) in assay [5] came to 8.67%. Moreover, the viability (% of control) in [6] came out at 26.5%.

Take `COc1cc(C(=O)N2CCC(N3CCN(C)CC3)CC2)ccc1Nc1ncc2c(n1)N(C)c1ccccc1C(=O)N2C`: the parasite growth, % of DMSO control in assay [1] is 5.57%. The parasite growth remaining, % of DMSO control (lower = more inhibition) in assay [2] stood at 7.18%. The same compound registered a growth, % of control in [4] of 5.31%. The cell viability, % of control (lower = more cytotoxic) in assay [5] was 2.17%. Further, the viability (% of control) in assay [6] was found to be 3.29%.

For the compound `CNC(=O)c1c(F)cccc1Nc1nc(Nc2cc3c(cc2OC)CCN3C(=O)CN(C)C)nc2[nH]ccc12`, in assay [1], the parasite growth, % of DMSO control was 3.51%. In addition, the parasite growth remaining, % of DMSO control (lower = more inhibition) in [2] is 6.69%. For the same compound, in [3], the parasite growth, % of control (lower = inhibition) was 6.76%. The same compound came in with a growth, % of control in assay [4] of 2.27%. Further, the cell viability, % of control (lower = more cytotoxic) in [5] stood at 5.55%. Further, in assay [6], the viability (% of control) came out at 2.8%.

For `CNC(=O)c1ccc(-c2cnc3ncc(Cc4ccc5ncccc5c4)n3n2)cc1F`, in assay [1], the parasite growth, % of DMSO control amounted to 19.3%. For the same compound, the parasite growth remaining, % of DMSO control (lower = more inhibition) in [2] is 41.8%. Also, the growth, % of control in [4] stood at 10.4%. Further, in [5], the cell viability, % of control (lower = more cytotoxic) worked out at 48.9%. Also, in assay [6], the viability (% of control) was determined as 92.3%.

`CC(C)Nc1cc(C(F)(F)F)cc2nc(NC(=O)c3cccnc3)nn12` registered a parasite growth, % of DMSO control in [1] of 78.6%. Also, the parasite growth remaining, % of DMSO control (lower = more inhibition) in assay [2] came out at 97.3%. Besides, the parasite growth, % of control (lower = inhibition) in [3] was determined as 92.3%. In assay [4], this compound showed a growth, % of control of 93.5%. The cell viability, % of control (lower = more cytotoxic) in [5] was 80.4%. For the same compound, the viability (% of control) in assay [6] was found to be 120%.

For the compound `Cc1cc(Nc2nc(N[C@@H](C)c3ccc(F)cc3)c(C#N)cc2F)n[nH]1`, the parasite growth, % of DMSO control in assay [1] turned out to be 7.05%. Besides, the parasite growth remaining, % of DMSO control (lower = more inhibition) in assay [2] stood at 7.99%. Also, the parasite growth, % of control (lower = inhibition) in assay [3] was 9.75%. The same compound yielded a growth, % of control in assay [4] of 6.34%. In assay [5], the cell viability, % of control (lower = more cytotoxic) amounted to 218%. The viability (% of control) in assay [6] is 12.6%.

In turn, `CCn1nnc2c(N3CCOCC3)nc(-c3ccc(NC(=O)Nc4ccc(C(=O)N5CCN(C)CC5)cc4)cc3)nc21` returned a parasite growth, % of DMSO control in assay [1] of 6.79%. Further, the parasite growth remaining, % of DMSO control (lower = more inhibition) in assay [2] was found to be 6.26%. Also, the parasite growth, % of control (lower = inhibition) in assay [3] came out at 13.6%. Further, in assay [4], the growth, % of control came to 5.28%. Also, the cell viability, % of control (lower = more cytotoxic) in assay [5] worked out at 28.1%. The viability (% of control) in assay [6] came to 26.6%.
